# Data: PubChem BioAssay AID1947 (The Scripps Research Institute Molecular Screening Center, 2009)
# The campaign covered roughly 300,000 compounds. About 990 (0.33%) were called active. The entries come from a sample that favours actives as a whole. Unmarked numbers belong to inactive results.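 Rule for the calls: active = inhibition above the screen mean inhibition plus 3 SD, computed separately per campaign (cut at about 18% in these data); inactive = the rest.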
# System: Fam108B (ABHD17B) serine hydrolase [Mus musculus]
# Assay: mouse Fam108B serine hydrolase inhibitors, primary screen, counter-screen for RBBP9 inhibitor project, biochemical, fluorescence polarization (AID 1947);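 note: inhibitors lower polarization as less probe binds the enzyme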
# Conditions: recombinant Fam108B, FP-Rh probe fluorescence polarization; at 9.51 µM; active compounds read high
row,SMILES,inhibition
1,COc1ccc2nc(SCc3ccccc3)nc(C)c2c1,-2.64%
2,O=C(Cn1ncc2c3ccccc3n(Cc3ccccc3)c2c1=O)NCCCN1CCOCC1,-3.84%
3,COc1ccc(OCC(O)CN(C)C(=O)C(C)Oc2ccccc2)cc1 (centres undefined),3.54%
4,COc1ccccc1C1C(C#N)=C(N)Oc2c1c(-c1ccccc1)nn2-c1ccccc1 (centres undefined),24.5% (active)
5,COc1cccc(-c2nc(CS(=O)CC(=O)NCc3ccc(F)cc3)c(C)o2)c1 (centres undefined),1.48%
6,COC(=O)c1sc(=S)n(-c2ccc(Cl)cc2)c1C,0.66%
7,CC(=O)c1ccc(-c2ccc(Cn3c(C)nc4cc(N)c(C)nc43)cc2)cc1,-2.95%
8,Cc1cc(C)c(S(=O)(=O)n2cc(C(C)C(N)C(=O)O)c3ccccc32)c(C)c1 (centres undefined),-1.29%
9,CCn1cc(CN2CCCC(CNS(=O)(=O)Cc3ccccc3)C2)cn1 (centres undefined),-2.99%
10,O=C(NCCN1C(=O)S/C(=C\c2cccnc2)C1=O)c1cccc(OC(F)F)c1,2.13%
11,O=C(COC(=O)c1cc(=O)[nH]c2ccccc12)Nc1nc(-c2cccc(Br)c2)cs1,-30.4%
12,O=C1NC(c2cccc(Cl)c2)Nc2ccccc21 (centres undefined),-1.96%
13,C=C1C2C[C@H](O)C(C)(C)[C@@]2(O)[C@H](O)C[C@]23C[C@@](C)(O)[C@H](CC[C@H]12)[C@H]3O (some centres undefined),-4.05%
14,Cc1ccccc1OCCOc1ccc([N+](=O)[O-])cc1/C=N/n1cnnc1,-2.64%
15,CC1C(=O)C(C)C(c2ccc(O)cc2)NC1c1ccc(O)cc1 (centres undefined),-5.96%
16,CC(Cc1cccs1)N(Cc1ccc(Cl)cc1)C(=O)c1ccncc1 (centres undefined),0.27%
17,COc1ccc(-c2csc(NC(=O)COC(=O)c3ccc(Br)o3)n2)cc1,-1.38%
18,CSCCC1NC2(C(=O)Nc3ccc(Cl)cc32)[C@@H]2C(=O)N(C3CCCC3)C(=O)[C@H]12 (some centres undefined),-1.72%
19,COc1ccc(NS(=O)(=O)c2cc(NC(=O)CC(=O)c3ccc([N+](=O)[O-])cc3)ccc2C)cc1,18.6% (active)
20,COC(=O)CN1C(=O)[C@H]2[C@@H](/C=C/c3ccccc3)N3C(=O)CN(CC4CC4)C(=O)[C@@]3(Cc3ccccc3)[C@H]2C1=O,-4.39%
21,COc1ccc(-c2csc3nc(-c4ccccc4F)oc(=O)c23)cc1OC,21.9% (active)
22,COC(=O)CN1C(=O)[C@H]2[C@@H](C3CC3)N3C(=O)CN(Cc4ccc(-c5ccccc5)cc4)C(=O)[C@@]3(Cc3ccccc3)[C@H]2C1=O,0.43%
23,CCn1c(SCc2ccccc2)nc2c(c1=O)SCC2,5.08%

row,SMILES,inhibition
1,COc1ccc(OCc2nnc3n2N=C(c2ccccc2)C(CC(=O)O)S3)cc1 (centres undefined),-0.94%
2,O=C1N[C@@H](Cc2ccccc2)C(=O)N2[C@@H]3N(S(=O)(=O)c4ccc(F)cc4)c4ccccc4[C@]3(Br)C[C@@H]12,2.06%
3,COc1cc(OC)cc(C(=O)NCCSCc2ccc(Cl)cc2)c1,-2.49%
4,CCOc1ccc2nc(/N=C/c3nc(-c4ccccc4)oc3O)sc2c1,5.88%
5,Cc1cccc(-c2nc(Nc3ccc(O)cc3)c3ccccc3n2)c1,29.1% (active)
6,CC(C)CCN1CCN=C1N(C)C,-3.1%
7,C=CCn1c(=S)[nH]c2scc(-c3ccco3)c2c1=O,18.5% (active)
8,Cc1cc(C)cc(C(=O)NC2C(=O)N3C(C(=O)O)=C(CSc4nnc(C)s4)CSC23)c1 (centres undefined),0.52%
9,COc1ccc(C2=Nc3cc(C)ccc3OC2)cc1,-0.41%
10,CCOc1ccc(S(=O)(=O)Nc2nccs2)cc1,2.3%
11,COc1ccc(C(=O)Nc2c(N)nc(SCC(=O)Nc3ccc(C(C)=O)cc3)[nH]c2=O)cc1,2.83%
12,COc1ccc2nc(Nc3nc4cc5c(cc4s3)OCCO5)sc2c1,33.1% (active)
13,N/C(=N\OC(=O)CCc1ccccc1)c1cccnc1,-0.43%
14,COc1ccc(CC(=O)Nc2nc(-c3ccc(F)c(F)c3)cs2)cc1OC,-7.43%
15,CSc1c(SCc2ccccc2)cnn(Cc2ccccc2)c1=O,52.1% (active)
16,Oc1ccc(/C=N/Nc2nc(-c3ccccc3F)nc3ccccc23)c(O)c1,41% (active)
17,CO/N=C/c1ccc(N2CCN(C(=O)c3cccc(Cl)c3)CC2)c([N+](=O)[O-])c1,4.08%
18,Cc1nc([N+](=O)[O-])c(NCCCO)n1Cc1ccccc1,1.87%
19,CC1=NN(C(N)=S)C(=O)C1N=Nc1cc(Cl)ccc1Cl (centres undefined),1.09%
20,Fc1ccc(/C=N/Nc2nc(-c3cccnc3)nc3ccccc23)cc1,-5.98%
21,Fc1ccccc1N=C1Nc2cccc3cccc1c23,3.49%
22,COCC(C)NC(=O)CSc1nc2nn(-c3ccccc3)c(=O)c-2c2n1CCCCC2 (centres undefined),0.63%
23,CC(=O)Nc1ccc(Oc2ccc3c(c2)C(=O)NC3=O)cc1,0.73%

row,SMILES,inhibition
1,Cc1ccccc1NC(=O)CSC1=NCCN1,-0.3%
2,COc1ccc2oc(C(=O)N(CC(C)C)C3CCS(=O)(=O)C3)c(C)c2c1 (centres undefined),3.82%
3,CCOc1cnc(-c2c(-c3ccccc3Cl)noc2C)o1,-3.64%
4,CCN(CC(=O)NCc1ccc(Cl)cc1)C(=O)CSc1ccccc1,1.51%
5,CN1/C(=C\C=C2\N=C(c3ccc(F)cc3)OC2=O)C(C)(C)c2ccccc21,-7.15%
6,Cc1c(C(=O)N2CCCc3ccccc32)sc2nc(-c3ccccc3)cn12,2.92%
7,COc1ccc(NS(=O)(=O)c2cc(C(=O)Nc3ccccc3C(=O)O)ccc2C)cc1,-3.09%
8,CCC(C)[C@H]1COCCS(=O)(=O)N1Cc1ccc(C)cc1 (some centres undefined),-0.44%
9,COc1ccc(-c2nc(CS(=O)CC(=O)NCc3ccccn3)c(C)o2)cc1 (centres undefined),22.4% (active)
10,Cc1cc2nc3c(=O)n(Cc4ccccc4)c(=O)[nH]c3nc2cc1N,20.1% (active)
11,CC(N=Cc1nc(-c2ccccc2)oc1O)c1ccccc1 (centres undefined),4.55%
12,Cc1noc(C)c1S(=O)(=O)N(C)Cc1ccccc1,-2.49%
13,S=C(Nc1ccc2c(c1)OCO2)N1CCCC1,-2.94%
14,CC(C)(C)c1ccc(/C=C2\SC(=O)N=C2N)cc1,-2.33%
15,CC1=CC2=NC(=O)CC(C)(C(=O)N(CC(=O)NC(C)(C)C)Cc3ccccc3)N2C=C1 (centres undefined),0.82%
16,Cc1ccc(-c2nc3c(cnn3-c3ccccc3)c(=O)o2)cc1,22.6% (active)
17,COc1ccc2nc(NC(=O)NC3CCCCC3)sc2c1,4.3%
18,CC(C)[C@H](NC(=O)N1CC(=O)Nc2ccccc21)C(=O)N[C@@H](Cc1c[nH]c2ccccc12)C(=O)O,0.98%
19,O=C(CCCn1c(SCC(=O)c2ccccc2)nc2ccccc2c1=O)NCC1CCCO1 (centres undefined),-0.5%
20,CC[C@H]1OC(=O)[C@H](C)[C@@H](O[C@H]2C[C@@](C)(OC)[C@@H](O)[C@H](C)O2)[C@H](C)[C@@H](O[C@@H]2O[C@H](C)C[C@H](N(C)C)[C@H]2O)[C@](C)(O)C[C@@H](C)[C@@H]2N[C@@H](COCCOC)O[C@H]([C@H]2C)[C@]1(C)O,-4.04%
21,CCN(CC(=O)Nc1ccc2c(c1)OCO2)S(=O)(=O)c1ccccc1,3.09%
22,COc1cc(/C=C/C(=O)OCC(=O)Nc2cccc(Oc3ccccc3)c2)ccc1O,6.01%
23,CCOC(=O)N1CCC(O)(c2cc(C)c(C)cc2C)CC1,1.15%

row,SMILES,inhibition
1,O=C(OCC1O[C@@H](OC(=O)c2cc(O)c(O)c(O)c2)[C@@H](OC(=O)c2cc(O)c(O)c(O)c2)[C@@H](OC(=O)c2cc(O)c(O)c(O)c2)[C@@H]1OC(=O)c1cc(O)c(O)c(O)c1)c1cc(O)c(O)c(O)c1 (some centres undefined),62.1% (active)
2,Cc1ccccc1N1CC(C(=O)Nc2nnc(SCCC3OCCO3)s2)CC1=O (centres undefined),5.32%
3,Oc1c(Cl)cc(Cl)c(Cl)c1Cc1c(O)c(Cl)cc(Cl)c1Cl,48% (active)
4,CC(=O)Nc1ccc(NC(=O)CSC2=NS(=O)(=O)c3ccccc3N2)cc1,0.2%
5,Cc1cccc2cc3c(N)c(C(=O)N4CCCc5ccccc54)sc3nc12,18.9% (active)
6,COc1ccccc1C1=Nc2cccc3cccc(c23)N1,6.45%
7,CC(=O)Nc1ccc(S(=O)(=O)Nc2nc(-c3ccc(C(C)(C)C)cc3)cs2)cc1,5.38%
8,O=C(CN1CCN(Cc2ccc(F)cc2Cl)C1=O)NCc1cccs1,2.32%
9,O=C(CCC(=O)n1ncc2ccccc21)NCc1ccccc1Cl,0.79%
10,CC(=O)Nc1cccc(-c2csc(Nc3cccc(C)n3)n2)c1,5.89%
11,COc1ccc(-c2nc(CS(=O)CC(=O)NCc3ccccc3)c(C)o2)cc1OC (centres undefined),0.72%
12,COc1ccccc1-c1nnc(-c2ccc(F)cc2)o1,-1.04%
13,O=C(NNc1c2ccccc2nc2ccccc12)c1cc2ccccc2cc1O,71.8% (active)
14,CCOC(=O)c1c(CC(C)C)csc1/N=C/C1=C(O)CCCC1=O,-3.29%
15,N#CCC(=O)N/N=C/c1cn(Cc2ccc3ccccc3c2)c2ccccc12,-6.56%
16,O=C(NNC(=O)c1ccc(-c2ccccc2)cc1)Nc1ccccc1,-2.01%
17,COC(=O)c1cc(N2CCNCC2)nc2ccccc12,1.69%
18,COCCOC(=O)c1sc(=S)n(CCOC)c1N,30.9% (active)
19,O=c1[nH]c(SCc2ccccc2)nnc1-c1ccccc1,-0.14%
20,COc1ccc(NC(=O)CCCN2C(=O)C(c3ccccc3)Oc3cccnc32)cc1 (centres undefined),-1.86%
